Several values for one entry are separate records, joined by “and”; a condition that tells them apart may be missing. Equal values may be shown once. In all, about 5,500 compounds went through this assay and about 2,000 (36%) were called active. About 18% were inconclusive and are not listed. No stated cut-off is given here; in the data, active means normalized growth mostly below about 0.91 (no sharp cut-off); inconclusive means no clear call, values can overlap the other calls; inactive means mostly above about 0.92. The list shows a part of the results.
Assay: chemical genetic growth profiling, strain panel (AID 1159580);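 further: tested at 20 µM; growth read once vehicle control cultures reached saturation at 30 °C; 1 = growth at the plate median or of vehicle wells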
Settings: S. cerevisiae deletion strains, growth OD

Measured: normalized growth

O=C1OC(=O)C2C3CCC(O3)C12 (stereo not given)
inactive: locus YAL013W, strain DEP1, stronger effect = lower value 1.03 | locus YAL021C, strain ccr4, stronger effect = lower value 1.02 | locus YAL026C, strain drs2, stronger effect = lower value 1.02 | locus YAL030W, strain snc1, stronger effect = lower value 1.03 | locus YAL040C, strain CLN3, stronger effect = lower value 1 | locus YBL061C, strain skt5, stronger effect = lower value 1.01 | locus YBR009C, strain hhf1, stronger effect = lower value 1 | locus YBR021W, strain FUR4, stronger effect = lower value 0.947 | locus YBR023C, strain chs3, stronger effect = lower value 1.02 | locus YBR171W, strain sec66, stronger effect = lower value 1.02 | locus YBR229C, strain ROT2, stronger effect = lower value 1 | locus YBR231C, strain swc5, stronger effect = lower value 1 | locus YBR279W, strain paf1, stronger effect = lower value 1 | locus YCL011C, strain gbp2, stronger effect = lower value 1.01 | locus YCL016C, strain dcc1, stronger effect = lower value 1.03 | locus YCL029C, strain bik1, stronger effect = lower value 0.966 | locus YCL061C, strain MRC1 (second series), stronger effect = lower value 1 | locus YCL069W, strain vba3, stronger effect = lower value 0.994 | locus YCR088W, strain abp1, stronger effect = lower value 1.01 | locus YDL005C, strain med2, stronger effect = lower value 1.01 | locus YDL035C, strain GPR1, stronger effect = lower value 1.01 | locus YDL040C, strain nat1, stronger effect = lower value 1 | locus YDL074C, strain BRE1, stronger effect = lower value 1.01 | locus YDL101C, strain DUN1, stronger effect = lower value 1.01 | locus YDL134C, strain PPH21, stronger effect = lower value 1.02 | locus YDL185W, strain tfp1, stronger effect = lower value 0.937 | locus YDL192W, strain arf1, stronger effect = lower value 0.977 | locus YDR001C, strain nth1, stronger effect = lower value 1 | locus YDR069C, strain doa4, stronger effect = lower value 1.01 | locus YDR101C, strain arx1, stronger effect = lower value 0.982 | locus YDR137W, strain rgp1, stronger effect = lower value 1.06 | locus YDR150W, strain NUM1, stronger effect = lower value 1.03 and 1 | locus YDR159W, strain sac3, stronger effect = lower value 0.98 | locus YDR162C, strain NBP2, stronger effect = lower value 0.987 | locus YDR195W, strain ref2 0.975 | locus YDR297W, strain sur2, stronger effect = lower value 0.998 | locus YDR318W, strain mcm21, stronger effect = lower value 0.981 | locus YDR334W, strain swr1, stronger effect = lower value 0.992 | locus YDR335W, strain msn5, stronger effect = lower value 1.02 | locus YDR363W, strain ESC2, stronger effect = lower value 1.03 | locus YDR388W, stronger effect = lower value 0.956 | locus YDR392W, strain spt3, stronger effect = lower value 1.09 | locus YDR502C, strain sam2, stronger effect = lower value 0.966 | locus YEL003W, strain gim4, stronger effect = lower value 1.01 | locus YEL037C, strain rad23, stronger effect = lower value 1.02 | locus YEL061C, strain CIN8 (second series), stronger effect = lower value 1 | locus YEL061C, strain CIN8, stronger effect = lower value 1.02 | locus YER002W, strain NOP16, stronger effect = lower value 1.02 | locus YER015W, strain faa2, stronger effect = lower value 1.01 | locus YER016W, strain bim1, stronger effect = lower value 1.01 | locus YER110C, stronger effect = lower value 0.97 | locus YER111C, strain swi4, stronger effect = lower value 1.02 | locus YER155C, strain BEM2 (second series), stronger effect = lower value 1.02 | locus YER155C, strain BEM2, stronger effect = lower value 1.02 | locus YER167W, strain BCK2, stronger effect = lower value 1 | locus YFR010W, strain ubp6, stronger effect = lower value 0.967 | locus YGL078C, strain dbp3, stronger effect = lower value 0.98 | locus YGL086W, strain mad1, stronger effect = lower value 0.995 | locus YGL167C, strain pmr1, stronger effect = lower value 1.01 | locus YGL173C, strain kem1, stronger effect = lower value 1 | locus YGL227W, strain vid30, stronger effect = lower value 0.996 | locus YGL240W, strain doc1, stronger effect = lower value 0.981 | locus YGL248W, strain PDE1, stronger effect = lower value 1.01 | locus YGL253W, strain hxk2, stronger effect = lower value 1.03 | locus YGR078C, strain PAC10, stronger effect = lower value 1.03 | locus YGR135W, strain pre9, stronger effect = lower value 0.967 | locus YGR229C, strain SMI1, stronger effect = lower value 1.02 | locus YGR252W, strain gcn5, stronger effect = lower value 0.982 | locus YHR013C, strain ard1, stronger effect = lower value 1.05 | locus YHR027C, strain rpn1, stronger effect = lower value 1.04 | locus YHR030C, strain SLT2, stronger effect = lower value 1.01 and 0.877 | locus YHR079C, strain IRE1 (second series), stronger effect = lower value 0.98 | locus YHR079C, strain IRE1, stronger effect = lower value 0.919 | locus YHR094C, strain hxt1, stronger effect = lower value 0.98 | locus YHR129C, strain ARP1, stronger effect = lower value 1.03 | locus YHR142W, strain chs7, stronger effect = lower value 1.04 | locus YHR200W, strain rpn10, stronger effect = lower value 0.977 | locus YIL066C, strain RNR3, stronger effect = lower value 1.02 | locus YIL073C, strain SPO22, stronger effect = lower value 1.02 | locus YIL125W, strain kgd1, stronger effect = lower value 0.973 | locus YIR030C, strain dcg1, stronger effect = lower value 0.985 | locus YJL092W, strain hpr5, stronger effect = lower value 1.01 | locus YJL095W, strain BCK1 (second series), stronger effect = lower value 1.01 | locus YJL115W, strain asf1, stronger effect = lower value 1 | locus YJL129C, strain trk1, stronger effect = lower value 1.03 | locus YJL134W, strain LCB3, stronger effect = lower value 1.01 | locus YJL154C, strain vps35, stronger effect = lower value 0.999 | locus YJL164C, strain tpk1, stronger effect = lower value 1 | locus YJL166W, strain qcr8, stronger effect = lower value 0.99 | locus YJL168C, strain set2, stronger effect = lower value 0.984 | locus YJL187C, strain SWE1 (second series), stronger effect = lower value 1.01 | locus YJR043C, strain POL32, stronger effect = lower value 1 | locus YJR066W, strain TOR1, stronger effect = lower value 0.872 | locus YJR075W, strain HOC1, stronger effect = lower value 1.02
1 (inactive) and 0.875 (active): locus YJL095W, strain BCK1, stronger effect = lower value

From PubChem BioAssay AID1159580 (chemical genetic matrix, 2015)
